Sampled rows, rich in hits. Any-hit rate of the full collection: about 1.6%.
KCNQ2 enhance: KCNQ2 (rat) channel potentiation; O88943; CHO-K1 KCNQ2, FluxOR thallium flux fluorescence; stronger effect = higher value; B-score at 10 µM; actives 0.54% (n = 310,000);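 active = fluorescence ratio B-score at least 3 SD of library B-scores, with initial fluorescence B-score within 3 of them, cut at about 5.3 in these data; same plate scores as AID 2156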;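 also: B-score of peak minus minimum over baseline fluorescence ratio after K+ and Tl+ stimulus; positive B-score means potentiation of KCNQ2 with more thallium influx and brighter signal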
KCNQ2 inh: inhibitors of rat KCNQ2 potassium channel. O88943. CHO-K1 KCNQ2, FluxOR thallium flux, 20 min; stronger effect = lower value. B-score at 10 µM. actives 1.1% (n = 310,000). AID 2156;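 active = fluorescence ratio B-score at most minus 3 library SDs, with starting brightness B-score within 2 library SDs, cut at about -5.5 in these data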
Kir21 confirm: confirmation of mouse Kir2.1 potassium channel inhibitors. shares compounds with KCNQ2 enhance. Kir2.1-expressing cells, FluxOR thallium flux fluorescence; stronger effect = lower value. Tl flux remaining, % of negative control (stronger effect = lower value), % at 10 µM. actives 41% (n = 2,300);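 active = Primary-screen hit whose thallium flux fell at least 3 control SD below untreated wells in both duplicates, with normal baseline fluorescence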;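 also: 0% = blank wells without stimulus and 100% = stimulated no-compound controls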
HEK293 Tl flux: parental HEK293 activity in Kir2.1 inhibitor counter-screen; shares compounds with KCNQ2 enhance; parental HEK293 cells, FluxOR thallium flux fluorescence; 0% = unstimulated blank wells; FluxOR signal as % of negative control (100 = no effect), % at 10 µM; actives 19% (n = 2,300); AID 2105;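 active = dye signal at least 3 control SD above or below untreated wells in both duplicates, raw fluorescence within 3, either direction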;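 also: percent is based on the flux ratio of peak minus minimum fluorescence over baseline F0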
CHO-K1 Tl ctr: alters thallium flux in parental CHO-K1 cells, KCNQ2 counter-screen; shares compounds with KCNQ2 enhance; FluxOR thallium flux fluorescence; zero = vehicle mean+3SD, 100% = vehicle-minus-blank window; activity increase over 3SD of controls, % at 10 µM; actives 43% (n = 1,200);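 active = signal rise of at least 3 SD above the untreated control mean, in both duplicate wells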;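 also: counter screen of KCNQ2 potentiator hits so any rise reflects channel-independent effects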
KCNQ1 pot spec: tests whether KCNQ2 potentiators also act on human KCNQ1 | CHO KCNQ1 stable, FluxOR thallium flux fluorescence; beyond 3SD, as % of vehicle-control signal | shares compounds with KCNQ2 enhance | actives 28% (n = 1,200) | activation over 3SD threshold, % at 10 µM;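 active = fluorescence ratio rise of at least 3 SD of vehicle wells above their mean, in both replicate wells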;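 also: 0% = vehicle mean plus 3 SD and 100% = vehicle minus unstimulated blank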
KCNQ2 pot confirm: rat KCNQ2 channel potentiator confirmation; shares compounds with KCNQ2 enhance; potentiation, less the hit threshold, % at 10 µM; CHO-KCNQ2 cells, FluxOR thallium flux fluorescence; actives 68% (n = 1,200);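 active = fluorescence ratio rising 3 SD or more over the vehicle control mean in both replicates, plus primary screen hit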;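 also: peak minus minimum thallium fluorescence divided by baseline after K/Tl stimulus; 0% = vehicle mean plus 3 SD and 100% = vehicle minus unstimulated blank difference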
Kir21 spec: selectivity of KCNQ2 potentiators: effect on mouse Kir2.1. shares compounds with KCNQ2 enhance. HEK293 Kir2.1, FluxOR thallium flux fluorescence. activity over 3SD threshold, % at 10 µM. actives 2% (n = 1,200). AID 2345;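 active = fluorescence ratio rise of at least 3 SD above the vehicle-control mean, seen in both replicates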;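 also: 0% = vehicle mean plus 3 SD and 100% = vehicle minus no-stimulus blank window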
KCNQ2 W236L pot: KCNQ2 potentiators acting on retigabine-insensitive rat KCNQ2 W236L mutant; AID 2558; CHO KCNQ2-W236L, automated patch clamp current; actives 10% (n = 940); current increase over 3SD of negative controls (%), stronger effect = higher value, % at 25 µM; shares compounds with KCNQ2 enhance;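 active = current increase at least 3 SD of the untreated controls above them in both duplicate recordings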
Target sequence (O88943 whole entry W236L, looked up): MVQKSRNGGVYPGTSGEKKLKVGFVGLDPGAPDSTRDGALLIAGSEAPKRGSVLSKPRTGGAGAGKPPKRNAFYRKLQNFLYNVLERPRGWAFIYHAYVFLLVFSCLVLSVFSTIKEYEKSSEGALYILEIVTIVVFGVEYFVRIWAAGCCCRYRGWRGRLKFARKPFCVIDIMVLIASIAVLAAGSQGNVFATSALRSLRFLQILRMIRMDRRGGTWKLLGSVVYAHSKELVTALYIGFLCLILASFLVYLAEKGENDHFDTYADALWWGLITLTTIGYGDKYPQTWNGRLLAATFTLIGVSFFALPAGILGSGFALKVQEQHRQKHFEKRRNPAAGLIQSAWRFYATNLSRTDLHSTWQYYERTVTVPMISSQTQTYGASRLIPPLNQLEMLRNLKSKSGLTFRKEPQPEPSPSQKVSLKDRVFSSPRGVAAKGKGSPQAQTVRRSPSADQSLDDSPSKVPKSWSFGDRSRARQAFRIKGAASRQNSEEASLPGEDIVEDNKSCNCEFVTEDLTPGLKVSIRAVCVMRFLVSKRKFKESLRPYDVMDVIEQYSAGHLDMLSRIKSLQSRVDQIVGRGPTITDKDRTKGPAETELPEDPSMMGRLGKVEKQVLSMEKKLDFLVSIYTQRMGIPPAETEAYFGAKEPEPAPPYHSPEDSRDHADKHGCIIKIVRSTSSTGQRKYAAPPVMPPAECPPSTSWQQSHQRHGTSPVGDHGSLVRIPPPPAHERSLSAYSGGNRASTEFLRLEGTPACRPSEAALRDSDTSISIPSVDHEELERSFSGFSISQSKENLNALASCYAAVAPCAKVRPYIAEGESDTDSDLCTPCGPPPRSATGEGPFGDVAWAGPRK
* = called active by the depositor; i = inactive; . = no result given; ! = a repeat was not active.

SMILES	KCNQ2 enhance	KCNQ2 inh	Kir21 confirm	HEK293 Tl flux	others
COc1cc(C)ccc1OCCCCNCc1ccccc1	0.05	i	58%*	i
Nc1cc(-c2ccc(Br)cc2)nn1S(=O)(=O)c1cccc2nsnc12	6.9*	i	i	i	CHO-K1 Tl ctr=20*;KCNQ1 pot spec=-11;KCNQ2 pot confirm=-4;Kir21 spec=-42
O=c1[nH][nH]c2cc(=O)n(-c3ccc(Cl)cc3)nc12	0.76	i	.	.
O=Cc1ccc(-c2ccccc2OC(F)(F)F)o1	6.6*	i	i	i	CHO-K1 Tl ctr=-6;KCNQ1 pot spec=-16;KCNQ2 pot confirm=-7;Kir21 spec=-18
CCOC(=O)C(C)CC(C)C(=O)N1CCOCCOCCN(C(=O)C(C)CC(C)C(=O)OCC)CCOCC1 (stereo not given)	0.55	i	.	.
O=C(Cc1ccccc1)NCCc1cccc(Cl)c1	11*	i	i	i	CHO-K1 Tl ctr=-12;KCNQ1 pot spec=-13;KCNQ2 pot confirm=23*;Kir21 spec=-38;KCNQ2 W236L pot=i
CCOc1ccc(OCCC(=O)OCC(=O)Nc2ccc(N3CCOCC3)cc2)cc1	0.66	i	.	.
O=C(CCNC(=O)C1CCN(S(=O)(=O)c2ccccc2)CC1)NCc1ccc(Cl)c(Cl)c1	.	i	.	.
COc1ccc(CN2CCC(C(=O)c3ccc(Cl)cc3)CC2)cc1	0.34	i	20%*	i
Cc1ccc(-c2ccc(C(=O)NCc3ccccc3)o2)c2ccccc12	.	i	.	.
Cc1ccc2nc3c(cc(C#N)c(=N)n3Cc3cccnc3)c(=O)n2c1	0.55	i	.	.
ON/C=N/C(=S)Nc1ncc(C(F)(F)F)cc1Cl	11*	i	i	140%*	CHO-K1 Tl ctr=-1;KCNQ1 pot spec=-13;KCNQ2 pot confirm=41*;Kir21 spec=-37;KCNQ2 W236L pot=i
CC(C)N(Cc1ccccc1)S(=O)(=O)c1ccc(Cl)nc1	.	i	65%*	i
O=C(CSc1ccc2nnc(-c3ccccn3)n2n1)Nc1ccc(F)cc1F	0.49	i	.	.
O=C(Nc1cccc(C(F)(F)F)c1)c1cccnc1N1CCN(CCO)CC1	.	i	.	.
CCN1CCN(S(=O)(=O)c2ccc(Cl)c(C(=O)Nc3ccccc3N3CCOCC3)c2)CC1	.	i	.	.
Cc1cccc(C)c1NC(=O)C1CC2CCC1C2 (stereo not given)	6.2*	i	i	i	CHO-K1 Tl ctr=2.9*;KCNQ1 pot spec=34*;KCNQ2 pot confirm=-3;Kir21 spec=-32;KCNQ2 W236L pot=i
CC1CN(c2ccc([N+](=O)[O-])c(NCCOc3ccccc3)c2)CC(C)N1 (stereo not given)	.	i	.	.
COc1ccc2[nH]c(C(=O)N3CCNCC3)cc2c1OC	.	i	.	.
COc1ccc(-c2cc(C(=O)Nc3cccc(Cl)c3)no2)cc1	.	i	.	.
O=C(O)/C=C/C(=O)N1CCN(c2cccc(Cl)c2)CC1	0.11	i	i	i
Cc1nc(N2CCN(C)CC2)c2c(C)c(C(=O)Nc3ccc(C)c(F)c3)sc2n1	.	i	64%*	i
O=c1[nH]cc(N=Cc2cc([N+](=O)[O-])ccc2O)c(=O)[nH]1	.	i	.	.
COc1ccc(-c2cn(-c3ccc(OC)cc3)c3[n+]2-c2ccccc2CC3)cc1	.	i	.	.
C/C(=N\Nc1nncc2ccccc12)c1ccc(C(C)(C)C)cc1	5.9*	i	i	i	CHO-K1 Tl ctr=65*;KCNQ1 pot spec=-21;KCNQ2 pot confirm=-33;Kir21 spec=-40
SMILES	KCNQ2 enhance	KCNQ2 inh	Kir21 confirm	HEK293 Tl flux	others
CCCn1nnnc1NCc1cccc(OC)c1	.	i	.	.
CCOc1ccc(C(C)NC(=O)C2CCCC2)cc1 (stereo not given)	1.5	i	.	.
CN(C)S(=O)(=O)c1ccc(C(=O)/C=C/c2cccnc2)cc1	.	i	.	.
O=C(Cc1ccc(Br)cc1)N1CCN(c2ccccc2O)CC1	.	i	.	.
C=CCSc1nc2sc3c(c2c(=O)n1CC)CCc1ccccc1-3	5.7*	i	i	194%*	CHO-K1 Tl ctr=-1;KCNQ1 pot spec=-16;KCNQ2 pot confirm=18*;Kir21 spec=-31;KCNQ2 W236L pot=6.7%*
Cc1ccc(S(=O)(=O)N2CCC(C(=O)OC(C)C(=O)NCc3ccccc3)CC2)cc1C (stereo not given)	.	i	.	.
Cc1ccc(/C=C/C(=O)c2ccccc(=O)c2O)cc1C	6.1*	i	i	i	CHO-K1 Tl ctr=-6;KCNQ1 pot spec=-23;KCNQ2 pot confirm=0.8*;Kir21 spec=-33;KCNQ2 W236L pot=i
CCCn1c2ccccc2c2cnn(CC(=O)N(CC)CC)c(=O)c21	.	i	.	.
CCOC(=O)c1c(-c2ccc(-c3ccccc3)cc2)csc1NC(=O)CCN1CCOCC1	1.2	i	.	.
Cc1ccc(C)n1-n1c(C)nc2sc3c(c2c1=O)CCCCC3	.	i	.	.
CC(C)[C@H](NC(=O)OC(C)(C)C)c1nnc(S(=O)(=O)Cc2c(F)cccc2Cl)o1	0.91	i	.	.
COC(=O)c1c(NS(=O)(=O)c2ccc3ccccc3c2)sc2c1CCCC2	6.4*	i	i	i	CHO-K1 Tl ctr=-4;KCNQ1 pot spec=-11;KCNQ2 pot confirm=-17;Kir21 spec=-36
Cc1ccc(NS(=O)(=O)c2ccc(NC(=O)c3ccccc3C(=O)O)cc2)cc1C	.	i	.	.
COc1ccc(CCN2CCCC(CN(C)Cc3cc(OC)c(OC)c(OC)c3)C2)cc1 (stereo not given)	0.93	i	.	.
C=CCOc1c(Br)cc(CNc2ccc(NC(=O)CCC)cc2)cc1OCC	18*	i	i	i	CHO-K1 Tl ctr=-13;KCNQ1 pot spec=80*;KCNQ2 pot confirm=32*;Kir21 spec=-33;KCNQ2 W236L pot=i
CC(=O)c1cccc(Nc2c3c(nc4ccccc24)CCC3)c1	.	i	.	.
COc1cccc(C(=O)Nc2nc(-c3ccccc3)c(-c3ccccc3)o2)c1	2.3	i	.	.
S=c1[nH]nc(-c2cccs2)n1/N=C/c1c(Cl)cccc1Cl	7.4*	i	i	i	CHO-K1 Tl ctr=-4;KCNQ1 pot spec=-20;KCNQ2 pot confirm=7.3*;Kir21 spec=-38;KCNQ2 W236L pot=i
CC(=O)c1ccc(OCCCC(=O)Nc2cccc(-c3nn[nH]n3)c2)cc1	.	i	.	.
Cc1cc(C)cc(N(CC(=O)NCc2ccc(F)cc2)C(=O)CCC(=O)Nc2ccccn2)c1	.	i	.	.
Cc1cc(C)n(-c2c(C)[nH]c3ccccc23)n1	.	i	.	.
OCCC1CN(Cc2cn[nH]c2C2CCCCC2)CCN1C1CCCC1 (stereo not given)	1.1	i	.	.
COc1cccc(Nc2nc(NCCO)c3ccccc3n2)c1	.	i	.	.

Assay outcomes as filed in PubChem.
